Data reported in PubChem BioAssay (Tox21).
Where “and” joins values, the source holds several entries; their conditions need not be identical. Identical values can stand only once. Records with an inconclusive call do not appear. The source holds several records for some structures; these can differ, active in one and inactive in another. Calls of active or inactive are those of the source. Calls come from the whole dose curve; as a rule, active = well fitted cell-killing curve with a large enough effect in the repeat runs; inconclusive = weak or mixed curves, or effect the other way; inactive = no such curve, though single readings can be large or run the other way.

Assay: qHTS assay to identify small molecule antagonists of the thyroid receptor (TR) signaling pathway - cell viability counter screen (AID 743064); note: nearly all actives have a fitted effect of over 50% in size
Conditions: GH3.TRE-Luc viability, CellTiter-Fluor, 24 h; series mostly up to 70.3 µM; activity change, negative = cytotoxic: at the top concentration
Outline: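 CellTiter-Fluor readout, 30 min at 37 °C/5% CO2, following 23.5 h incubation of GH3.TRE-Luc cells with test compound and 1 nM T3 (final).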
% is set by controls: 0 for no effect and ±100 for the full control effect; potency is the fitted concentration of half-maximal effect.

| SMILES | activity change, negative = cytotoxic | Potency |
| --- | --- | --- |
| Cc1ccc(-n2nc(C(C)(C)C)cc2NC(=O)Nc2ccc(OCCN3CCOCC3)c3ccccc23)cc1 | -21.7% (inactive) |  |
| Cc1ccc2oc(CN(Cc3ccccc3)C(=O)Nc3c(F)cc(F)cc3F)c(-c3ccc(Cl)cc3)c2c1 | -2.44% (inactive) |  |
| CCCCCCCCOC(=O)c1ccc(O)cc1 |  | 61.1 µM (active) |
| CN1CCC(Nc2ncc3ncnc(Nc4ccc(F)c(Cl)c4)c3n2)CC1 |  | 11.9 µM (active) |
| O=C1C=CC(=O)N1 |  | 9.95 µM (active) |
| CCc1cc(SCc2sc(-c3ccc(C(F)(F)F)cc3)nc2CN2CCN(c3ccc(OC)cc3)CC2)ccc1OCC(=O)O |  | 24.3 µM (active) |
| CC(C)(C)NC(=O)[C@@H]1C[C@@H]2CCCC[C@@H]2CN1C[C@@H](O)[C@H](Cc1ccccc1)NC(=O)[C@H](CC(N)=O)NC(=O)c1ccc2ccccc2n1 |  | 13.3 µM (active) and 24.7 µM (active) |
| CC(C)CCCCCCCCCCCCCCC(=O)O | -5.24% (inactive) |  |
| Cc1ccc(O)c(C(C)(C)C)c1 |  | 17.2 µM (active) and inactive |
| CCCCc1oc2ccc(NS(C)(=O)=O)cc2c1C(=O)c1ccc(OCCCN(CCCC)CCCC)cc1 |  | 10.6 µM (active) |
| Cc1cccc(CN2CCN(C(c3ccccc3)c3ccc(Cl)cc3)CC2)c1 (stereo unspecified) |  | 12.7 µM (active) |
| CCCCC(CC)COC(=O)c1ccccc1C(=O)O (stereo unspecified) | -19.5% [at 95 µM] (inactive) |  |
| O=C(Nc1cccc(Cl)c1)OCC#CCCl |  | 24.3 µM (active) |
| Cc1onc(-c2c(Cl)cccc2Cl)c1C(=O)N[C@@H]1C(=O)N2[C@@H]1SC(C)(C)[C@@H]2C(=O)O | 9.84% (inactive) |  |
| O=C1c2c(O)ccc(Nc3ccc(CCO)cc3)c2C(=O)c2c([N+](=O)[O-])ccc(O)c21 |  | 61.1 µM (active) |
| Fc1ccc([C@@H]2CCNC[C@H]2COc2ccc3c(c2)OCO3)cc1 |  | 11.9 µM (active) |
| CCCN(CCC)c1c([N+](=O)[O-])cc(C(F)(F)F)c(N)c1[N+](=O)[O-] |  | 13.6 µM (active) |
| Oc1ccc2c(c1)-c1ccccc1C2 | -22.4% (inactive) |  |

| SMILES | activity change, negative = cytotoxic | Potency |
| --- | --- | --- |
| Oc1c(Cl)cc(Cl)c2cccnc12 |  | 9.44 µM (active) |
| Oc1cccc(-c2c3nc(c(-c4cccc(O)c4)c4ccc([nH]4)c(-c4cccc(O)c4)c4nc(c(-c5cccc(O)c5)c5ccc2[nH]5)CC4)C=C3)c1 |  | 11.9 µM (active) and 10.6 µM (active) |
| C=C(C)C(=O)OCC[N+](C)(C)C |  | 60.9 µM (active) |
| CCCCCCCC[N+](CCCCCCCC)(CCCCCCCC)CCCCCCCC |  | 3.43 µM (active) |
| CC(C)n1nc(-c2cc3cc(O)ccc3[nH]2)c2c(N)ncnc21 |  | 0.106 µM (active) |
| COc1cccc(N)c1 | -2.96% [at 95 µM] (inactive) |  |
| CCCC1O[C@@H]2C[C@H]3[C@@H]4CCC5=CC(=O)C=C[C@]5(C)[C@H]4[C@@H](O)C[C@]3(C)[C@]2(C(=O)CO)O1 (stereo partly specified) |  | inactive |
| N#CSc1ccc(N)c([N+](=O)[O-])c1 |  | 54.8 µM (active) |
| On1ccccc1=S |  | 1.52 µM (active) |
| CC1=C(C(=O)OC(C)C)C(c2cccc([N+](=O)[O-])c2)C(C(=O)OC2CN(C(c3ccccc3)c3ccccc3)C2)=C(N)N1 (stereo unspecified) |  | 2.98 µM (active) |
| COc1ccc(C(=O)/C(Br)=C\C(=O)O)cc1 |  | 21.7 µM (active) |
| CCCCCCCCCCCCCCCC[N+](C)(C)CCN(Cc1ccc(OC)cc1)c1ncccn1 |  | 11.4 µM (active) |
| O=C1Cc2cc(CCN3CCN(c4nsc5ccccc45)CC3)c(Cl)cc2N1 |  | inactive and 16.8 µM (active) |
| C=CC(=O)OCC(CO)(COCC(COC(=O)C=C)(COC(=O)C=C)COC(=O)C=C)COC(=O)C=C |  | 1.52 µM (active) |
| [O-][n+]1ccccc1SSc1cccc[n+]1[O-] |  | 0.266 µM (active) |
| CSc1ccc2c(c1)C(N1CCN(C)CC1)Cc1ccccc1S2 (stereo unspecified) |  | 7.5 µM (active) |
| Oc1ccc2cc(SSc3ccc4cc(O)ccc4c3)ccc2c1 |  | inactive and 61.1 µM (active) |
| Cc1nc(-c2ccc3c(c2)CCN(CCC2CCC(NC(=O)/C=C/c4ccc(F)cc4)CC2)CC3)no1 (stereo unspecified) |  | 10.9 µM (active) |
